# From PubChem BioAssay (Tox21)
# Unmarked numbers belong to inactive results. Inconclusive results are not listed. Entries that show only a call come without a potency. Active and inactive are the calls of the source. Unless noted, calls come from the whole dose curve; as a rule, active = well fitted curve in the direction sought with a large enough effect in the repeat runs; inconclusive = weak or mixed curves; inactive = no such curve, though single readings can be large; an effect the other way counts as inactive or inconclusive.
# Experiments:
# [1] = target: Progesterone receptor (Homo sapiens) (UniProt P06401); assay: qHTS assay to identify small molecule antagonists of the progesterone receptor (PR) signaling pathway (AID 1346795; active = well fitted inhibition curve with a large enough effect in the signal ratio in the repeat runs, not every such curve was filed as active; the % refers to the signal ratio; note: potency is the fitted concentration of half-maximal effect)
# Method in brief: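 Read-out is fluorescence from the LiveBLAzer B/G FRET substrate, cleaved by a UAS-controlled beta-lactamase in PR-UAS-bla HEK293T cells after 16 hr exposure to compound plus 1 nM promegestone (final), followed by 2 hr at room temperature.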
# [2] = qHTS assay to identify small molecule antagonists of the progesterone receptor (PR) signaling pathway - cell viability counter screen (AID 1346798); note: nearly all actives have a fitted effect of over 50% in size; note: potency is the fitted concentration of half-maximal effect
# Method in brief: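 HEK293T PR-UAS-bla, 2% charcoal-stripped FBS; 4 hr pre-plate; cpd + R5020, 16 h 37C; LiveBLAzer read first; then CellTiter-Glo 30 min RT, luminescence.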
# [3] = qHTS assay to identify small molecule antagonists of the TGF-beta/Smad signaling pathway - cell viability counter screen (AID 1346824); note: nearly all actives have a fitted effect of over 50% in size
# Method in brief: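 SBE-bla HEK 293T cells, incubated overnight, then compound plus 0.25 ng/mL TGF-beta1 (stock added) for 5 hr at 37 C. Viability was read in the same wells by CellTiter-Glo luminescence after 30 min at room temperature.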
# [4] = qHTS assay to identify small molecule agonists of the TGF-beta/Smad signaling pathway - cell viability counter screen (AID 1346829); note: top concentration of the series differs between compounds; nearly all actives have a fitted effect of over 45% in size
# Method in brief: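 Luminescence from CellTiter-Glo, read after a 30 min room-temperature incubation, gives cell viability of SBE-bla HEK 293T cells treated 5 hr with compounds at 37 C.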
# [5] = qHTS assay to identify small molecule agonists of the TGF-beta/Smad signaling pathway (AID 1346859; active = well fitted activation curve with a large enough effect in the signal ratio in the repeat runs, not every such curve was filed as active; the % refers to the signal ratio; note: series mostly up to about 77 µM)
# Method in brief: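 SBE-bla HEK 293T, 4,000 cells/well, plated o/n; cpd in DMSO, 5 hr, 37 C/5% CO2; B/G FRET substrate 2 hr RT; ex 405, em 460/530 nm.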
# [6] = target: Thyrotropin-releasing hormone receptor (Homo sapiens) (UniProt P34981); assay: qHTS assay to identify small molecule antagonists of the thyrotropin-releasing hormone receptor (TRHR) signaling pathway (AID 1346877; active = well fitted inhibition curve with a large enough effect in the repeat runs, not every such curve was filed as active; note: series mostly up to about 51 µM)
# Method in brief: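 HEK293/TRHR cells, 18 h, 37 °C; Ca2+ dye 2 h; cpd 5 min RT; TRH 1 nM final; fluorescence read 3 min, 1 s intervals; 15 concs, triplicate.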
# [7] = target: Thyrotropin-releasing hormone receptor (Homo sapiens) (UniProt P34981); assay: qHTS assay to identify small molecule agonists of the thyrotropin-releasing hormone receptor (TRHR) signaling pathway (AID 1346891; calls by dose curve; note: series mostly up to about 58 µM)
# Method in brief: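 Intracellular calcium rise, read as fluorescence every second for 3 min, served as the agonist signal in dye-loaded HEK293 cells expressing TRHR; each compound ran at 15 concentrations in triplicate.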
# [8] = Caspase-3/7 induction in HepG2 cells by small molecules, qHTS assay (AID 1346978); note: nearly all actives have a fitted effect of over 15% in size
# Method in brief: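 Wild-type HepG2 cells, 2,000/well, settled 5 hr at 37 C and 5% CO2, then compound-treated for 17 hr; caspase-3/7 activity read by luminescent Caspase-Glo 3/7 after 30 min at room temperature.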
# [9] = Caspase-3/7 induction in CHO-K1 cells by small molecules, qHTS assay (AID 1346980); note: nearly all actives have a fitted effect of over 15% in size
# Method in brief: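 Wild-type CHO-K1 cells exposed to compounds for 17hr at 37 C, 5% CO2. Caspase-3/7 activity then measured by Caspase-Glo 3/7 luminescence after 30min at room temperature.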
# [10] = Caspase-3/7 induction in HepG2 cells by small molecules, qHTS cell viability counter screen (AID 1346981); note: nearly all actives have a fitted effect of over 30% in size; note: potency is the fitted concentration of half-maximal effect
# Method in brief: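 Fluorescence read-out of live-cell protease activity (CellTiter-Fluor) after 1 hr with reagent. This was measured in the same wells as the caspase-3/7 luminescence, on HepG2 cells exposed to DMSO-dissolved compounds for 16 hr at 37 C.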
# [11] = target: Nuclear receptor subfamily 1 group I member 2 (Homo sapiens) (UniProt O75469); assay: Human pregnane X receptor (PXR) small molecule agonists, qHTS assay (AID 1346982); note: nearly all actives have a fitted effect of over 35% in size; note: potency is the fitted concentration of half-maximal effect
# Method in brief: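 HepG2 PXR-Luc reporter line, 5% charcoal-stripped FBS; 5 hr pre-incubation, compound (DMSO) 24 hr at 37 C/5% CO2; ONE-Glo 30 min RT; luminescence read-out.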
# [12] = target: Progesterone receptor (Homo sapiens) (UniProt P06401); assay: qHTS assay to identify small molecule agonists of the progesterone receptor (PR) signaling pathway (AID 1346784; calls by dose curve; note: nearly all actives have a fitted effect of over 30% in size; note: potency is the fitted concentration of half-maximal effect)
# Method in brief: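 Beta-lactamase reporter read-out: after 16 hr compound treatment at 37C and a further 2 hr at room temperature with LiveBLAzer B/G FRET substrate, fluorescence was measured in PR-UAS-bla HEK 293T cells grown in 2% charcoal-stripped serum.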
# [13] = target: Acetylcholinesterase (Homo sapiens) (UniProt P22303); assay: Acetylcholinesterase (AChE) small molecule antagonists: colormetric cell-based qHTS assay (AID 1347395; calls by dose curve; note: nearly all actives have a fitted effect of over 30% in size)
# Method in brief: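 Colorimetric read-out: DTNB detects thiocholine released when cellular AChE in SH-SY5Y cells hydrolyses acetylthiocholine. Cells attached overnight, received compound for 30 min at 37 C, then substrate mix for 90 min at 37 C.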
# [14] = target: Acetylcholinesterase (Homo sapiens) (UniProt P22303); assay: Acetylcholinesterase (AChE) small molecule antagonists: enzyme-based qHTS assay (AID 1347397; calls by dose curve; note: nearly all actives have a fitted effect of over 55% in size); conditions: Potency: AChE enzyme activity inhibition
# Method in brief: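 Colorimetric DTNB read-out of thiocholine released from acetylthiocholine by recombinant human AChE (50 mU/mL as dispensed). Compounds were preincubated 30 min at RT before substrate/DTNB addition, with a 10 min RT reaction.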
# [15] = Human pregnane X receptor (PXR) small molecule agonists, qHTS cell viability counter screen (AID 1346977); note: nearly all actives have a fitted effect of over 50% in size; note: potency is the fitted concentration of half-maximal effect
# Method in brief: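 PXR-Luc HepG2, 2,000 cells/well, 5% charcoal-stripped FBS; 5hr settle; cpd 24hr, 37C/5% CO2; CellTiter-Fluor at 23hr, read 1hr later (fluorescence).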
# [16] = Caspase-3/7 induction in CHO-K1 cells by small molecules, qHTS cell viability counter screen (AID 1346979); note: nearly all actives have a fitted effect of over 35% in size; note: potency is the fitted concentration of half-maximal effect
# Method in brief: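 Cells (CHO-K1, wild type) are plated at 1,500 per well and incubated 5hr. Test compounds in DMSO are then pinned in, followed by 16hr at 37C and 5% CO2. Viability is read by CellTiter-Fluor fluorescence after 1hr.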
# [17] = qHTS assay to identify small molecule agonists of the progesterone receptor (PR) signaling pathway - cell viability counter screen (AID 1346799; calls by dose curve; note: potency is the fitted concentration of half-maximal effect; nearly all actives have a fitted effect of over 45% in size)
# Method in brief: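 Luminescence from CellTiter-Glo, added after the beta-lactamase FRET read in the same wells, gave cytotoxicity in PR-UAS-bla HEK293T cells treated with compounds for 16 hr at 37C.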
# Chain of Progesterone receptor (Homo sapiens) (P06401 whole entry, looked up): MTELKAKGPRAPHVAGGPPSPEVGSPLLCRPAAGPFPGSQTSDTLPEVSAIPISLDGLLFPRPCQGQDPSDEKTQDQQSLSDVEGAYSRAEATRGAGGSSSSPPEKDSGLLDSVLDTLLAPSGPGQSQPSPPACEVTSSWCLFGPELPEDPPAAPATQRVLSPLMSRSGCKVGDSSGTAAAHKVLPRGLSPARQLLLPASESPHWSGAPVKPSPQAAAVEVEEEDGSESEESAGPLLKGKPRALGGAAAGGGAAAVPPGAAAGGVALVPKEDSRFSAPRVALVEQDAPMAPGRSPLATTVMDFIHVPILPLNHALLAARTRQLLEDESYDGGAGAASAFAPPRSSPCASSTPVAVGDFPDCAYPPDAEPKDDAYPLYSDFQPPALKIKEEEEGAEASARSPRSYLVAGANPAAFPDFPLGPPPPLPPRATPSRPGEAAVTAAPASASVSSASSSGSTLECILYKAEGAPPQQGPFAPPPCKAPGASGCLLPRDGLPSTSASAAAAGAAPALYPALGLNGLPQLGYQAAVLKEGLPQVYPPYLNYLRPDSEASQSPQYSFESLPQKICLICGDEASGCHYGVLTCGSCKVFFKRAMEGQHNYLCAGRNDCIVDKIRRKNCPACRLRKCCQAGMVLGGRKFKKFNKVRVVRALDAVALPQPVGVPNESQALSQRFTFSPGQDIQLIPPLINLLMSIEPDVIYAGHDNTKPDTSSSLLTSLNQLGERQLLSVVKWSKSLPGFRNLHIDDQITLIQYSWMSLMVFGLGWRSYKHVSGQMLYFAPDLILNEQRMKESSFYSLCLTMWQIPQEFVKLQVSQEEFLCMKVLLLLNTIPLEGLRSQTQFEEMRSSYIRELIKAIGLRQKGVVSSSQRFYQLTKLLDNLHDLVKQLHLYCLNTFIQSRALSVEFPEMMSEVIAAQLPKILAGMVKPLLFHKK
# Chain of Nuclear receptor subfamily 1 group I member 2 (Homo sapiens) (O75469 whole entry, looked up): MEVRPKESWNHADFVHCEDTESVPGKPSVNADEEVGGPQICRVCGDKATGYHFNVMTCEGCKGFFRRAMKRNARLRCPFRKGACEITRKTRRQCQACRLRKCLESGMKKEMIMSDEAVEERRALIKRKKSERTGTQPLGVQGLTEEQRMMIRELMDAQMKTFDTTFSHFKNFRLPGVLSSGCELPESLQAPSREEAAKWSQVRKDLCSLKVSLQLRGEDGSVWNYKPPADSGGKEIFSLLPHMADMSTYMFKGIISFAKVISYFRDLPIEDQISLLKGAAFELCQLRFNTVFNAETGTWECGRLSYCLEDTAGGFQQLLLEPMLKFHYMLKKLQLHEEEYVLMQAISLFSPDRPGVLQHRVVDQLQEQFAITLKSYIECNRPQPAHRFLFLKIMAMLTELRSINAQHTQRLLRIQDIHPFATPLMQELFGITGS
# Chain of Acetylcholinesterase (Homo sapiens) (P22303 whole entry, looked up): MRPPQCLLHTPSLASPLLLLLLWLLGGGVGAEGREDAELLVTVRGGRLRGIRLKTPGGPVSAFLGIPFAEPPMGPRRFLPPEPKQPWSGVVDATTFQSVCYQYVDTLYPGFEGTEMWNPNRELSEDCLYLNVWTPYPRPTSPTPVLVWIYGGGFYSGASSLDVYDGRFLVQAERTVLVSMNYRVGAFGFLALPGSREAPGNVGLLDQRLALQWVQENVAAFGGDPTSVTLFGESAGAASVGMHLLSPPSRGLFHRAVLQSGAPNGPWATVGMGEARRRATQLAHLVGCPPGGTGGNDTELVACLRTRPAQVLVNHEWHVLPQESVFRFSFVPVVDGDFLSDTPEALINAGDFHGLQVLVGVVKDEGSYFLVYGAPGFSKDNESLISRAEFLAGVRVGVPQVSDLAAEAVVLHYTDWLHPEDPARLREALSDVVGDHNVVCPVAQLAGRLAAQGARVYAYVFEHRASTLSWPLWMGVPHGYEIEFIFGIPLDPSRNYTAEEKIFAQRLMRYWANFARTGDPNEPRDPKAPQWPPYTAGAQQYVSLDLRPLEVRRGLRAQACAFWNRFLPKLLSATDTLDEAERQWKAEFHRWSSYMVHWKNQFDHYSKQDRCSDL
# Chain of Thyrotropin-releasing hormone receptor (Homo sapiens) (P34981 whole entry, looked up): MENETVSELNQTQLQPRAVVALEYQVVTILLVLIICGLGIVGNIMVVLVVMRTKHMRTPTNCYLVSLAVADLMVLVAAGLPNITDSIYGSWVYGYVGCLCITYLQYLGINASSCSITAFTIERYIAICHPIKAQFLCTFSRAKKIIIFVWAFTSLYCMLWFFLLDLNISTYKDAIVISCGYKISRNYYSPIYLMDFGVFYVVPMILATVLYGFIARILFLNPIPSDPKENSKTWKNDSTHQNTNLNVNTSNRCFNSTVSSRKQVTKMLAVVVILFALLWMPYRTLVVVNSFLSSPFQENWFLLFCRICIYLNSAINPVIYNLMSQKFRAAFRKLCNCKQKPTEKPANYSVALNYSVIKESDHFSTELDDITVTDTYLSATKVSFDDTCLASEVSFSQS
Structure (SMILES),Potency [1],Potency [2],Potency [3],Potency [4],outcome [5],Potency [6],Potency [7],Potency [8],Potency [9],Potency [10],Potency [11],Potency [12],Potency [13],Potency [14],Potency [15],Potency [16],Potency [17]
CCOP(=O)(OCC)Oc1nc(Cl)c(Cl)cc1Cl,5.42 µM (active),inactive,inactive,inactive,inactive,inactive,inactive,inactive,inactive,inactive,54.2 µM (active),–,–,–,–,–,–
C#CCC1=C(C)C(OC(=O)C2C(C=C(C)C)C2(C)C)CC1=O (configuration not stated),–,–,inactive,inactive,inactive,inactive,inactive,inactive,inactive,inactive,10.8 µM (active),inactive,inactive,inactive,–,–,–
N#CCCl,inactive,–,inactive,inactive,inactive,–,–,inactive,inactive,inactive,inactive,–,inactive,inactive,inactive,inactive,–
Cc1c([N+](=O)[O-])c(C)c([N+](=O)[O-])c(C(C)(C)C)c1[N+](=O)[O-],–,–,inactive,inactive,inactive,inactive,inactive,inactive,inactive,inactive,48.6 µM (active),inactive,inactive,inactive,inactive,–,–
C[C@]12Cc3cn[nH]c3C[C@@H]1CC[C@@H]1[C@@H]2CC[C@@]2(C)[C@H]1CC[C@]2(C)O,0.119 µM (active),18.8 µM (active),–,inactive,inactive,inactive,inactive,inactive,–,inactive,9.44 µM (active),–,–,inactive,–,–,18.8 µM (active)
Nc1ccccc1-c1ccccc1,–,–,inactive,inactive,inactive,inactive,inactive,inactive,–,inactive,–,inactive,inactive,inactive,inactive,inactive,30.5 µM (active)
CCCCC(CC)COC(=O)c1ccccc1C(=O)OCC(CC)CCCC (configuration not stated),–,–,–,inactive,–,inactive,inactive,inactive,inactive,inactive,6.86 µM (active),43.3 µM (active),inactive,inactive,inactive,inactive,–
CCC[CH2][Sn]([CH2]CCC)([O]C(C)=O)[O]C(C)=O,0.195 µM (active),–,inactive,inactive,–,–,–,inactive,inactive,49 µM (active),7.77 µM (active),–,inactive,inactive,27.6 µM (active),–,–
O.O.O.O=C([O-])[C@H]([O-])[C@@H]([O-])C(=O)[O-].O=C([O-])[C@H]([O-])[C@@H]([O-])C(=O)[O-].[K+].[K+].[Sb+3].[Sb+3],–,–,inactive,inactive,inactive,inactive,inactive,inactive,inactive,inactive,–,inactive,inactive,inactive,inactive,17.3 µM (active),–
